About 83,000 compounds went through this panel and 20% of them were active in at least one assay; those are over-represented in the sample as a whole.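 96-well plates, one dose, 48 hours. Percent growth reported; active if below 10.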 A number with no mark means an inactive call.
These compounds were tested on NCI-H322M lung (assay: NCI-60 one-dose screen, 48 h (100 = growth as untreated, 0 = no growth, -100 = all killed)). Settings: 10 µM unless noted.

Row | Structure (SMILES) | growth
1 | O=C(NO)c1ccc(-n2nc(-c3ccccc3)c3ccccc32)cc1 | 46.9%
2 | O=C1Nc2ccccc2/C1=C\c1c(-c2ccc(F)cc2)nc2ccccn12 | 83%
3 | Oc1cccc(CCc2ccc(Oc3cc(CCc4cccc(O)c4)cc(O)c3O)cc2)c1 | 81.8%
4 | CCCCCCCC(=O)OCC/C=C/C1OC1C1OC(=O)/C=C\C=C\C(=O)N(C(C)=O)C(=O)/C=C(/C)CCC2OC2C1OC(=O)NC(C)=O (stereo unspecified) | 111%
5 | Cc1ccc(NS(=O)(=O)c2ccc(-c3cnc(C4CC4)o3)cc2)cc1C(F)(F)F | 88.7%
6 | CNC(=O)c1cncc(Cn2nc(C)c(NC(=O)c3ccc(COc4ccc(C(F)(F)F)cc4C)cc3)c2C)c1 | 88.8%
7 | Cc1cc(C)c(S(=O)(=O)Oc2ccccc2[N+](=O)[O-])c(C)c1 | 52.6%
8 | C=C1C(=O)O[C@H]2[C@H]1CC/C(CNC(=O)C(C)c1ccc(CC(C)C)cc1)=C\CC[C@@]1(C)O[C@@H]21 (stereo partly specified) | 72.3%
9 | NC(=S)N1N=C(c2ccccc2)CC1c1cn(-c2ccccc2)nc1-c1ccc(OCc2ccccc2)cc1 (stereo unspecified) | 94.9%
10 | O=C1Nc2cc(-c3cccc(O)c3)ccc2/C1=C/c1ccc[nH]1 | 21.8%
11 | COc1ccc(/C=C/c2nc(Nc3ccc(S(=O)(=O)NC(C)=O)cc3)c3ccccc3n2)cc1 | 38.6%

Source: PubChem BioAssay (NCI)
